The source of these data is PubChem BioAssay.

Molecules are shown by their SMILES. Activity calls are given as the source filed them.

A short description of assay [1]: optical density shifts of acrAB sulA E. coli – strain DRC41, OD650, 48 h, E. coli filamentation inducer project, primary screen (AID 1152).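 Note: E. coli MC1000 strain DRC41 lacking acrAB efflux pump and sulA.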 Conditions: higher = more signal, called active from +8 up or from −8 down.
Assay [2] can be described thus: probe aLefty1 binding on compound microarray – biochemical, small-molecule microarray, 635/667 nm fluorescence, primary screen (AID 1153).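 Note: score merges spot fluorescence with signal-to-noise ratio from the scanned slide images.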 Particulars: higher = more signal.
Assay [3] in a line: plasmodial surface anion channel blockers, osmotic lysis – cell-based, P. falciparum Indochina, OD700, 1 h, primary screen (AID 1154). Conditions: P. falciparum Indochina infected RBC osmotic lysis, higher = more signal, called active from +8 up or from −8 down.
Assay [4] in a line: plasmodial surface anion channel blockers, osmotic lysis – cell-based, P. falciparum Indochina, OD700, 2 h, primary screen (AID 1155).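 Note: lysis reports solute entry through the parasite surface anion channel PSAC.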 Particulars: P. falciparum Indochina infected erythrocytes, higher = more signal, called active from +8 up or from −8 down.
Assay [5] can be described thus: changes in parasitized red cell lysis, either direction – P. falciparum Indochina, OD700, 3 h, PSAC antagonist project, primary screen (AID 1156). Particulars: P. falciparum-infected erythrocytes, osmotic lysis, higher = more signal, called active from +8 up or from −8 down.
Assay [6] is described as follows: plasmodial surface anion channel blockers, osmotic lysis – cell-based, P. falciparum Indochina, OD700, 18 h, primary screen (AID 1157). Conditions: P. falciparum Indochina infected erythrocytes, osmotic lysis OD700, 18 h; higher = more signal, called active from +8 up or from −8 down.
The nature of assay [7]: S6 kinase pathway phospho-S6 level changes – cell-based, A549, cytoblot, luminescence, serum-stimulated, primary screen (AID 1158).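 Note: serum-stimulated A549 lung adenocarcinoma cells; signal is phosphorylated S6 detected by cytoblot immunostaining with HRP secondary.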 Particulars: 5 h, higher = more signal.
Assay [8] addresses NADPH oxidase 2 (Homo sapiens) (UniProt P04839). Briefly: compounds shifting NOX2 Amplex Red fluorescence – cell-based, HEK293-NOX2, PMA-stimulated, NOX inhibitor project, primary screen (AID 1159). Note: test concentration not given here. Conditions: 45 min, higher = more signal, called active from +8 up or from −8 down.
In assay [9] the target is NADPH oxidase 4 (Homo sapiens) (UniProt Q9NPH5). Briefly: compounds shifting NOX4 Amplex Red fluorescence – cell-based, HEK293-NOX4, tetracycline-induced, NOX inhibitor project, primary screen (AID 1160). Conditions: HEK293-NOX4, Amplex Red H2O2 fluorescence, 45 min; higher = more signal, called active from +8 up or from −8 down.
For assay [10], the target named is NADPH oxidase 5 (Homo sapiens) (UniProt Q96PH1). Put plainly: compounds shifting NOX5 Amplex Red fluorescence – cell-based, HEK293-NOX5, NOX inhibitor project, primary screen (AID 1161). Conditions: HEK293-NOX5, ionomycin, 45 min, higher = more signal.
A short description of assay [11]: compound effects on lung adenocarcinoma cell viability – A549, calcein-AM fluorescence, 48 h, basal, profiling panel (AID 1162). Note: test concentration not given here. Conditions: higher = more signal.
The nature of assay [12]: compound effects on differentiated 3T3-L1 adipocyte viability – cell-based, 3T3-L1 adipocytes, calcein-AM fluorescence, 48 h, basal, profiling panel (AID 1163). Note: test concentration not given here. Conditions: 3T3-L1 adipocytes viability, higher = more signal.
The nature of assay [13]: compound effects on hepatocellular carcinoma cell viability – HepG2, calcein-AM fluorescence, 48 h, basal, profiling panel (AID 1164). Note: test concentration not given here. Particulars: higher = more signal.
A short description of assay [14]: compound effects on multiple myeloma cell viability – MM1S, calcein-AM fluorescence, 48 h, basal, profiling panel (AID 1165). Note: test concentration not given here. Conditions: higher = more signal.
Assay [15] can be described thus: calcein-AM signal in unstimulated myeloma cells – cell-based, calcein-AM fluorescence, 48 h, PK04 Diversity Set, profiling panel (AID 1166).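 Note: cells grown under basal conditions without added stimulus; test concentration not given here.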 Particulars: RPMI8226 myeloma viability, higher = more signal.
The nature of assay [16]: JC-1 mitochondrial signal, unstimulated HepG2 cells – cell-based, JC-1 fluorescence, 24 h, 100 nL compound, profiling panel (AID 1167). Note: test concentration not given here. Particulars: HepG2 mitochondrial potential, higher = more signal.
Assay [17] is described as follows: JC-1 mitochondrial signal, unstimulated adipocytes – cell-based, JC-1 fluorescence, 3T3-L1 adipocytes, 24 h, 100 nL compound, profiling panel (AID 1168). Note: test concentration not given here. Particulars: JC-1 mitochondrial fluorescence, higher = more signal, called active from +8 up or from −8 down.
Assay [18] in a line: JC-1 mitochondrial signal, unstimulated myeloma cells – cell-based, JC-1 fluorescence, RPMI8226, 24 h, 100 nL compound, profiling panel (AID 1169). Note: test concentration not given here. Conditions: JC-1 mitochondrial potential fluorescence, higher = more signal.
Assay [19] is described as follows: JC-1 mitochondrial signal, unstimulated MM1S myeloma – cell-based, JC-1 fluorescence, 24 h, 100 nL compound, profiling panel (AID 1170). Note: test concentration not given here. Particulars: MM1S mitochondrial potential, higher = more signal.
Assay [20] is described as follows: resazurin metabolic signal in A549 cells – cell-based, resazurin fluorescence, 24 h, PK04 Diversity Set, profiling panel (AID 1171). Note: test concentration not given here. Particulars: A549 viability, higher = more signal, called active from +8 up or from −8 down.

Sequence of NADPH oxidase 4 (Homo sapiens) (Q9NPH5 whole entry, looked up): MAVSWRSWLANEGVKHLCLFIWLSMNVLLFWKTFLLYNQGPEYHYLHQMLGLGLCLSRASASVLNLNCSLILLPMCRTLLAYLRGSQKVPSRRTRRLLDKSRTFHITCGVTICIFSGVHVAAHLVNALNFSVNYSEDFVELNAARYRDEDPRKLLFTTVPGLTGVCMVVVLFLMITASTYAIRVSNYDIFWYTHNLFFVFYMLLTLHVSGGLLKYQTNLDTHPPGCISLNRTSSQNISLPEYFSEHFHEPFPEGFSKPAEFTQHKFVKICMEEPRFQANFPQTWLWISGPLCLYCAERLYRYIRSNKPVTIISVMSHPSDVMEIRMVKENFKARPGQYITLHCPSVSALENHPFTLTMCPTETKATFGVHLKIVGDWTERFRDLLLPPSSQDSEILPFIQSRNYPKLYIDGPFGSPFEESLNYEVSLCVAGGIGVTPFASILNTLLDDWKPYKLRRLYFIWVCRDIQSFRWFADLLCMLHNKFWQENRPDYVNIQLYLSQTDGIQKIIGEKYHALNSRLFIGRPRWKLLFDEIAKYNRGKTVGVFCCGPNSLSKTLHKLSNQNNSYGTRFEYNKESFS
Sequence of NADPH oxidase 5 (Homo sapiens) (Q96PH1 whole entry, looked up): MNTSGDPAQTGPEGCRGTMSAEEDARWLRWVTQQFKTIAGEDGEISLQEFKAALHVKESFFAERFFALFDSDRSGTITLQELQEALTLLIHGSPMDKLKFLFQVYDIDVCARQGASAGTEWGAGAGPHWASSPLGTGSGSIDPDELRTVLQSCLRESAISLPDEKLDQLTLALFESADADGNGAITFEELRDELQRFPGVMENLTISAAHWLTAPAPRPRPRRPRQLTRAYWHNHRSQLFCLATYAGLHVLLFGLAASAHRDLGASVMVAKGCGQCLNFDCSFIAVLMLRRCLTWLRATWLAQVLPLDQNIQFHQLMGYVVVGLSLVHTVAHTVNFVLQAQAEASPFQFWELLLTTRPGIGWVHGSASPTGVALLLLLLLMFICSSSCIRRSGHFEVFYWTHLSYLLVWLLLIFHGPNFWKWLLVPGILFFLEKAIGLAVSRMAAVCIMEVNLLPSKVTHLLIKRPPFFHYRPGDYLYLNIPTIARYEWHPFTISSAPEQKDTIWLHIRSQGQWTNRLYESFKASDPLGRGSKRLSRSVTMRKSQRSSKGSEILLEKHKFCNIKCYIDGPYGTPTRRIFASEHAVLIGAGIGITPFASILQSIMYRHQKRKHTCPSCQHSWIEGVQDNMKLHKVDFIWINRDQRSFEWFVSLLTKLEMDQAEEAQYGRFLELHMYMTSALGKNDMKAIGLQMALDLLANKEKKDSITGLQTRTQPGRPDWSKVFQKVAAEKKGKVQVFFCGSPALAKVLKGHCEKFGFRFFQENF
Sequence of NADPH oxidase 2 (Homo sapiens) (P04839 whole entry, looked up): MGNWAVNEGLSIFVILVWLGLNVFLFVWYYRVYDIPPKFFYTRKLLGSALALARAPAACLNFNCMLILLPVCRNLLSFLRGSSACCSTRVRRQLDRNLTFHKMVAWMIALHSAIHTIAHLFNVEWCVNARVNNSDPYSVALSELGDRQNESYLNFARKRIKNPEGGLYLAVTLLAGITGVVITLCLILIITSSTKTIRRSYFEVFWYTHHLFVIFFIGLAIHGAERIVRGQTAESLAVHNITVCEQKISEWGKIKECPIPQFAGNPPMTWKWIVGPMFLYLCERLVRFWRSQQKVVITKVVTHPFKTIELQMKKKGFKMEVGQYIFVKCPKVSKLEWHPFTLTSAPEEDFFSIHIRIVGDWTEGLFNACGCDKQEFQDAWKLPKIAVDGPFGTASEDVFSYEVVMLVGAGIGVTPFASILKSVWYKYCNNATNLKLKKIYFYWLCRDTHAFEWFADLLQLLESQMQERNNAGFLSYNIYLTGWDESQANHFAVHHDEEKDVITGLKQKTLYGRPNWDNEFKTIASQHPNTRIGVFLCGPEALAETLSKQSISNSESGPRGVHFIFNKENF

With `C=C(CCCC)/C(=C/C[C@@H](OC(=O)c1ccncc1)c1cccc(OCCO)c1)c1cnc2ccccc2c1`, the z-score in [1] is 0.0513 (inactive); in [3], 19.1 (active); in [4] it was 3.53 (inactive); in assay [5], 0.902 (inactive); in assay [6], 1.12 (inactive); in [7], 0.462. Also, the z-score in assay [8] was -1.21 (inactive); in assay [9], -0.36 (inactive); in assay [10], -0.509; in [11], -0.021; in [12], 1.14; in [13] it was -0.681. Besides, the z-score was -2.65 in assay [14]; -1.5 in assay [15]; 1.99 in assay [16]; -0.891 (inactive) in assay [17]; -0.497 in assay [18]; 0.117 in assay [19]. Moreover, the z-score in assay [20] was 0.586 (inactive). In [2], this molecule came in with a composite z-score of 0.284.

Turning to `Cc1ccc(F)cc1S(=O)(=O)N[C@@H]1CCN(Cc2ccc(OC(C)C)cc2)C1`, the z-score in assay [1] is -19.2 (active); in assay [3] it was 2.14 (inactive); in assay [4] it was 0.45 (inactive); in [5] it was -0.11 (inactive); in [6] it was 0.673 (inactive); in assay [7], -0.157. The z-score in assay [8] is -0.681 (inactive); in assay [9], -0.987 (inactive); in assay [10], -1.62; in [11] it was 0.0197; in [12] it was -0.382; in [13] it was -0.867. Besides, the z-score is -2.58 in assay [14]; -0.974 in assay [15]; -1.41 in assay [16]; 0.0582 (inactive) in assay [17]; 0.0721 in assay [18]; -1.87 in assay [19]. Besides, the z-score in assay [20] is -0.26 (inactive). In addition, the composite z-score in assay [2] is -0.186.

`NC(=O)NCC#Cc1ccc2c(c1)[C@]1(C(=O)N2)[C@H](C(=O)O)[C@H]2C(=O)O[C@H](c3ccccc3)[C@H](c3ccccc3)N2[C@@H]1c1ccccc1OCCO`: the z-score in [1] is 3.32 (inactive); in [3] it was -1.21 (inactive); in assay [4], -1.81 (inactive); in [5], -3.99 (inactive); in assay [6], -2.67 (inactive); in [7] it was 2.78. Besides, the z-score in assay [8] is 2.1 (inactive); in assay [9], 0.786 (inactive); in assay [10] it was -0.188; in [11], 0.789; in [12], 1.03; in [13], 0.728. The z-score in assay [14] is 1.33; in assay [15] it was 1.35; in assay [16], -0.867; in assay [17] it was -0.377 (inactive); in assay [18] it was -0.0612; in [19] it was 0.997. The z-score in assay [20] was 0.877 (inactive). This molecule also gave a composite z-score in assay [2] of 0.73.

With `C=C(C(=O)CC[C@H](OC(=O)c1cccnc1)c1cccc(OCCO)c1)C(C)C`, the z-score in assay [1] is 0.184 (inactive); in [3], 14.4 (active); in [4] it was 2.83 (inactive); in [5], 1.76 (inactive); in assay [6], 1.04 (inactive); in assay [7], -0.0915. The z-score in [8] is 0.657 (inactive); in assay [9], -0.0784 (inactive); in [10] it was -2.05; in assay [11], 0.647; in [12], 0.47; in assay [13] it was -0.419. Moreover, the z-score is -2.44 in [14]; -1.46 in assay [15]; -1.03 in assay [16]; 0.584 (inactive) in [17]; -0.0636 in assay [18]; -0.326 in assay [19]. Moreover, in assay [20], the z-score is 0.371 (inactive). The same molecule gave a composite z-score in [2] of 0.0327.

On to `C=CCOC(=O)[C@@H]1[C@H]2C(=O)O[C@H](c3ccccc3)[C@H](c3ccccc3)N2[C@H](c2ccc(OCCOC(=O)[C@H]3C[C@H]4C(=O)N[C@@H](CCCCNC(C)=O)C(=O)N4[C@H]3c3cccc(OCCO)c3)cc2)[C@@]12C(=O)Nc1ccc(I)cc12`, for which the z-score was -0.04 (inactive) in assay [1]; 3.68 (inactive) in assay [3]; 1.73 (inactive) in assay [4]; 0.309 (inactive) in assay [5]; 1.16 (inactive) in [6]; -0.479 in assay [7]. The z-score in assay [8] is 1.62 (inactive); in assay [9], 0.898 (inactive); in assay [10], 1.86; in assay [11] it was -0.596; in assay [12] it was 0.159; in assay [13], 0.821. The z-score in [14] is -0.387; in assay [15], -0.0069; in assay [16], -0.742; in assay [17] it was 0.605 (inactive); in assay [18] it was -0.517; in assay [19], -0.864. The z-score in assay [20] was 0.304 (inactive). Also, the composite z-score in [2] is -0.0358.

As to `C=CCC(OC(C)=O)[C@@H]1[C@@H](N(Cc2cc3ccccc3o2)C(=O)c2ccc(C)cc2)c2cc(OCCCO)ccc2N1C(=O)Cc1ccc2ccccc2c1` (stereo not given in full), the z-score in assay [1] was 2.52 (inactive); in assay [3], 1.49 (inactive); in [4], 0.434 (inactive); in assay [5], -0.884 (inactive); in [6], 0.283 (inactive); in [7], 0.866. In addition, the z-score in [8] is 0.597 (inactive); in [9], 0.921 (inactive); in assay [10] it was 2.32; in [11], 2.34; in [12], 0.133; in assay [13] it was 1.18. Besides, the z-score was -0.623 in assay [14]; -0.802 in assay [15]; 3.42 in assay [16]; -0.577 (inactive) in assay [17]; 0.0031 in assay [18]; 0.718 in assay [19]. The z-score in [20] is 1.65 (inactive). This molecule also showed a composite z-score in assay [2] of -0.103.

For `O=C1O[C@@H](c2ccccc2)[C@@H](c2ccccc2)N2[C@@H](c3ccccc3OCCO)[C@]3(C(=O)Nc4ccc(C#CCCO)cc43)[C@@H](C(=O)N3CCN(c4ncccn4)CC3)[C@H]12`, the z-score in assay [1] was 0.255 (inactive); in [3] it was 2.58 (inactive); in assay [4] it was 1.27 (inactive); in assay [5], -1.09 (inactive); in assay [6], 0.418 (inactive); in [7], -0.531. The z-score is 1.3 (inactive) in [8]; -0.686 (inactive) in assay [9]; 0.272 in assay [10]; 0.246 in assay [11]; 0.986 in [12]; -0.477 in assay [13]. For the same molecule, the z-score in [14] was -0.315; in assay [15], -3.89; in [16], 0.799; in assay [17] it was 0.778 (inactive); in [18], -1.33; in assay [19] it was 0.431. For the same molecule, the z-score in [20] was 1.13 (inactive). The same molecule registered a composite z-score in assay [2] of 0.0927.

In the case of `C[C@H]1C2=C3C(CC[C@H]4C(OCc5ccc(F)cc5C(F)(F)F)OC[C@](C)([C@@H]34)N(C(=O)OC(C)(C)C)C2)C2COC(=O)OCC21` (stereo not given in full), the z-score in assay [1] was -2.42 (inactive); in assay [3], 2.68 (inactive); in assay [4] it was 0.368 (inactive); in [5], 1.19 (inactive); in assay [6] it was 1.11 (inactive); in assay [7], -0.139. Moreover, the z-score in assay [8] was -0.0545 (inactive); in [9], -2.17 (inactive); in [10], -1.09; in [11] it was -1.17; in assay [12], 0.338; in assay [13] it was -0.659. Moreover, the z-score was -2.6 in assay [14]; -3.96 in assay [15]; -0.255 in assay [16]; -1.06 (inactive) in assay [17]; -0.325 in assay [18]; -0.183 in [19]. For the same molecule, in [20], the z-score was 0.117 (inactive). In addition, the composite z-score in assay [2] amounted to 0.739.
